Entries with a potency or affinity are not part of this list. Unmarked numbers belong to inactive results. No rule for the calls is given here.

CAAX prenyl protease 2 (Homo sapiens), sequence (Q9Y256 whole entry, looked up): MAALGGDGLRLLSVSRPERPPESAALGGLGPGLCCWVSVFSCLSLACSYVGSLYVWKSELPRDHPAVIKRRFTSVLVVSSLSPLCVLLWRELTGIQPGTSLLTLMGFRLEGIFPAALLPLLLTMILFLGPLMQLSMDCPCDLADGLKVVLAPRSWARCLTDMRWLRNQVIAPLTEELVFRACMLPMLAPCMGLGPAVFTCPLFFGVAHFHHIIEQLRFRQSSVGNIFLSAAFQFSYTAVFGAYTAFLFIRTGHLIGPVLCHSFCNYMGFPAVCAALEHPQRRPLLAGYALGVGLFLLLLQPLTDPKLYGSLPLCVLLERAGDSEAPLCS

The test addresses CAAX prenyl protease 2 (Homo sapiens) (UniProt Q9Y256). The test can be described thus: inhibition of Ras-converting CAAX protease Rce1 – biochemical, yeast membranes, quenched-peptide fluorescence, cherry-pick, dose response (AID 588849). The note with it: yeast membrane fractions expressing human Rce1, quenched-peptide fluorescence, 4 h; series mostly up to 10 µM; activity change, negative = inhibition: at the top concentration.
For `c1ccc(Nc2cccc(Nc3ccccc3)n2)cc1`, the “activity change, negative = inhibition” value is 46.8%. As for `CCCCNC(=S)N=Nc1c(O)n(Cc2ccccc2)c2ccccc12`, the figure is -18.5%. As for `O=C(Nc1cccc2ncccc12)c1cccnc1`, the figure is -3.28%. On to `COc1ccccc1CC(=O)Nc1ccc2c(C)cc(=O)oc2c1`, for which the “activity change, negative = inhibition” value is -14% [at 3.5 µM]. As to `Cc1ccc(-c2cc3cccc[n+]3cc2-c2ccc(C)cc2)cc1`, the “activity change, negative = inhibition” value was -24.3%. The value for `CCCCCCSc1cc(-c2nc3cc(C)ccn3c2NCCCC)ccc1OC` was 4.76%; that for `O=C(COc1ccc2ccc(=O)oc2c1)NCCc1c[nH]c2ccc(F)cc12` was 13.3%; that for `COc1ccc(-c2nc(CC(=O)O)cs2)cc1OC` was -9.08%. As for `COc1ccc(-n2c(SCc3ccc([N+](=O)[O-])cc3)nnc2-c2ccc(C)cc2)cc1`, the figure is -12.3%; as for `CCN(C(=O)COC(=O)c1cc(-c2cccs2)nc2ccccc12)C1CCS(=O)(=O)C1` (centres undefined), -10.1%; as for `O=C(Nc1ncccn1)c1ccc([N+](=O)[O-])cc1`, 3.15%. Turning to `Cc1ccc(C(=O)c2c3ccc(C(F)(F)F)cc3nn2CCC(N)=O)cc1`, the “activity change, negative = inhibition” value is 5.68%. As for `COc1ccc(-c2ccc3oc(-c4ccc(OC)cc4)c(-c4ccc(OC)cc4)c3c2)cc1`, the figure is -14.4%; as for `CC1(c2ccc(OCC#N)cc2)C=C(c2ccc(OCC#N)cc2)n2nc(C(F)(F)F)nc2N1` (centres undefined), -17.7%. As to `COC(C[C@@H](O)C[C@H](O)[C@H](C)OCc1ccccc1)OC`, the “activity change, negative = inhibition” value is 12.2%. The value for `CC1CCc2c(sc(NC(=O)COC(=O)c3ccccc3NCc3ccco3)c2C#N)C1` (centres undefined) was 51.9%; that for `CCCCNC(=O)c1cc2c(=O)n3cccc(C)c3nc2n(Cc2ccccc2)c1=N` was -1.87%. The value for `COCCCNC(=O)c1cc2cc3cc(OC)ccc3nc2o1` was 32.3%; that for `COC(C/C=C/[C@H](O)[C@H](C)OCc1ccccc1)OC` was 2.01%. As for `Cc1cc(NS(=O)(=O)c2ccccc2)c([N+](=O)[O-])cc1C`, the figure is -16.3%.

Regarding `Cc1ccc(C2(COC(=O)C(C)C)CO2)c(OC(=O)C(C)C)c1` (centres undefined), the “activity change, negative = inhibition” value is -12.2%. Take `COC(C/C=C\C(=O)[C@H](C)OCc1ccccc1)OC`: the “activity change, negative = inhibition” value was 2.11%.

In the case of `COc1ccc(C2Nc3ccccc3C(=O)N2Cc2ccccc2)cc1COc1ccccn1` (centres undefined), the “activity change, negative = inhibition” value is 63.7%. The value for `CCCCOc1ccc(-c2cc(C(F)(F)F)c(C#N)c(SCC(=O)O)n2)cc1` was 10.3%; that for `CC(=O)N[C@@H](C)c1nc2ccccc2n1CCCN1CCN(c2nc(-c3ccc(C)cc3)cs2)CC1` was 5.44%; that for `CCCCOc1ccc(Cc2c(COCC)[nH]c(=S)[nH]c2=O)cc1` was -12.1%. As for `COc1cccc2sc3ccc(C#CC4(O)CCCCC4)cc3c(=O)c12`, the “activity change, negative = inhibition” value is -14.2%. As for `COc1ccc(S(=O)(=O)NCC2CCCO2)cc1NC(=O)c1ccccc1F` (centres undefined), the figure is -0.788%; as for `c1ccc(-c2ccc(-c3cn4c(n3)CCC4)cc2)cc1`, -17.4%; as for `CCCN(CCC)CCNC(=O)c1cc2c(-c3ccccc3F)nn(C)c2s1`, 1.59%. The value for `COc1ccc([N+](=O)[O-])cc1CSc1ccccn1` was 3.93%; that for `Cc1ccc(-c2nc(SCC(=O)N(C)C3CCS(=O)(=O)C3)[nH]c2-c2ccc(C)cc2)cc1` (centres undefined) was -23.7%; that for `O=C(CN(C1CCCCC1)C1CCCCC1)N1CCc2ccccc2C1` was -4.14%.

For the molecule `COc1cc2ccccc2cc1C(=O)N(CCN(C)C)c1nc2ccc(C)cc2s1`, the “activity change, negative = inhibition” value was -32.8%. The value for `O=C(CCNC(=O)N1CC(=O)Nc2ccccc21)NCCc1cccc(F)c1` was -24.6%; that for `Cc1cc(N2CCOCC2)n2cc(-c3ccccc3)nc2n1` was -3.5%. Turning to `CCCCCCCCCC[N+](C)(C)CC/C=C1/c2ccccc2Sc2ccc(Cl)cc21`, the “activity change, negative = inhibition” value was -7.78% [at 3.5 µM].

For the molecule `Cc1cccc(NS(=O)(=O)c2ccc(C)c(C(=O)OCC(=O)Nc3cc(C)on3)c2)c1`, the “activity change, negative = inhibition” value is -6.78%. In the case of `O=c1c(-c2ccccc2)c(O)c2ccccc2n1-c1ccccc1`, the “activity change, negative = inhibition” value is -15.8%.

Source of the values: PubChem BioAssay AID588849 (Broad Institute, 2011).
